HT1080 IDH1KD tx: kills HT-1080 cells with IDH1 knockdown | 2% of 360,000 active | Potency, µM (doses to about 46.1 µM), for inactives: top-dose activity, negative = toxicity, actives largely listed as cytotoxic | HT-1080 IDH1 knockdown viability, ATP luminescence, 48 h;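 note: potency is the fitted concentration of half-maximal effect; 0% = DMSO wells and -100% = cell-free medium wells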
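Assay cells: HT-1080 with IDH1 knockdown, 750 per well, RPMI/5% FBS. Exposure: 48 h at 37 °C following 2 h pre-incubation. Read: CellTiter-Glo luminescence; fitted concentration-response, curve class assigned.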
TDP1 cell noCPT: qHTS for Inhibitors of human tyrosyl-DNA phosphodiesterase 1 (TDP1): qHTS in cells in absence of CPT. DT40 Tdp1-/- hTDP1 cells, no CPT, ATP luminescence, 48 h. Potency, µM (doses to about 46.2 µM), for inactives: at the top dose activity change, negative = growth inhibition, usual class: inhibitors. 15% of 420,000 active. AID 686978, 2013; note: potency is the fitted concentration of half-maximal effect; nearly all actives have a fitted effect of over 55% in size
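Cells were dispensed at 400 per well, compounds added by pin tool, plates incubated ≥48 hr at 37 °C, then CellTiter-Glo added for 30 min at room temperature before luminescence reading. Line: DT40 Tdp1-/- complemented with hTDP1; camptothecin omitted.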
TDP1 cell CPT: growth inhibition of DT40 Tdp1-/-;hTDP1 cells with camptothecin (screen for TDP1 inhibitors); chicken DT40 Tdp1-/-;hTDP1 cells + 20 nM CPT, ATP luminescence, 48 h; AID 686979; Potency, µM (series often up to 46.2 µM), inactives show at the highest dose activity change, negative = growth inhibition, hits mostly inhibitors; 12% of 420,000 active; note: potency is the fitted concentration of half-maximal effect; nearly all actives have a fitted effect of over 55% in size
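Chicken DT40 Tdp1-/- cells stably complemented with human TDP1 were seeded at 400 cells/well in medium containing 20 nM camptothecin, exposed to pin-transferred compounds, and grown at 37 °C for at least 48 hr. Viability was read as ATP luminescence.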
ALOX12 inh: ALOX12 (human) lipoxygenase inhibition; P18054; purified 12hLO, xylenol orange hydroperoxide absorbance; AID 1671190; 1.1% of 580,000 active; Potency, µM (top dose mostly 108 µM), for the others: at the top dose activity change, negative = inhibition, most hits filed as inhibitors; note: potency is the fitted concentration of half-maximal effect
Target sequence (P18054 whole entry, looked up): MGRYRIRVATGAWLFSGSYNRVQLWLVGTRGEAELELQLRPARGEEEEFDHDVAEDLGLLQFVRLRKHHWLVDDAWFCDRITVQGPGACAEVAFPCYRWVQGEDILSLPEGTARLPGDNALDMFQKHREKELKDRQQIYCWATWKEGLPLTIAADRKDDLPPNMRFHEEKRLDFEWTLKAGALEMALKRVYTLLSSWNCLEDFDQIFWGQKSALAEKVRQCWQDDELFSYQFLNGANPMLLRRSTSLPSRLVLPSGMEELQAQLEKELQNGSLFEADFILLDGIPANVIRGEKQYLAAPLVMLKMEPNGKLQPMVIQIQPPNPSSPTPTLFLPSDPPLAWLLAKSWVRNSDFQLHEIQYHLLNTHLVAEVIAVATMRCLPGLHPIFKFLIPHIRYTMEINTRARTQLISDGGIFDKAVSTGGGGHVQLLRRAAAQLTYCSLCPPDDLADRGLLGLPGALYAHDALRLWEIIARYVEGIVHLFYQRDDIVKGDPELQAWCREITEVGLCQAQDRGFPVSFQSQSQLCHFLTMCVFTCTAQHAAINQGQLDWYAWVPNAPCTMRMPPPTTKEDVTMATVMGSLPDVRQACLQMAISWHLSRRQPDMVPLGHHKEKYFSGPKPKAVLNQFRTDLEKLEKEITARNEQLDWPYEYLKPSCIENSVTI
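Hydroperoxide product was detected by ferrous iron/xylenol orange as the 573 to 405 nm absorbance ratio. Arachidonic acid at 40 uM (final) was turned over for 30 min at room temperature by 150 nM human 12hLO, pH 7.0 Hepes buffer, after 15 min compound preincubation.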
HT1080-NT tox: kills 2HG-producing HT-1080-NT fibrosarcoma cells. HT-1080-NT fibrosarcoma viability, CellTiter-Glo ATP luminescence, 48 h. AID 686970. 1.6% of 360,000 active. Potency, µM (doses to about 46.1 µM), for inactives: top-dose activity, negative = less viability, usual class: cytotoxic;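 note: NT is the 2HG producing partner of a matched IDH1 knockdown line; potency is the fitted concentration of half-maximal effect; 0% = DMSO-treated cells and -100% = media-only wells without cells; nearly all actives have a fitted effect of over 55% in size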
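Toxicity toward the 2HG-producing NT line was scored as %Activity, normalised to DMSO and no-cell wells, from CellTiter-Glo luminescence after 48 hours' treatment.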
IL1B secr inh: blocks inflammasome-driven IL-1 beta release; THP-1 LPS/ATP IL-1B secretion, AlphaLISA, 16 h; active compounds read low; activity change, % at 57.5 µM; 4.7% of 360,000 active; AID 743279; in the data active = activity change below about -50%; inconclusive = mostly about -30% to -49%
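Secreted IL-1B measured by AlphaLISA bead assay after 16 h compound exposure of THP-1 cells; compounds (final up to 57.5 uM) added 1 h before LPS (250 ng/mL) and ATP (1.25 mM) stimulation; lower signal means less secretion.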
Starred values were filed as active, the others as inactive; ? = inconclusive; nt = no result given; [ ] = dose if it differs, or a comment. This excerpt belongs to a sample that is enriched for hits. Unless noted, calls come from the whole dose curve; as a rule, active = well fitted curve in the direction sought with a large enough effect; inconclusive = small, poorly fitted or top-dose-only effect, or another doubt; inactive = no such curve, though single readings can be large; an effect the other way counts as inactive or inconclusive. Unless noted, % is set by controls: 0 for no effect and ±100 for the full control effect.

SMILES	HT1080 IDH1KD tx	TDP1 cell noCPT	TDP1 cell CPT	ALOX12 inh	HT1080-NT tox	IL1B secr inh
O=C(c1cc(-c2ccco2)nn1-c1cccc(Cl)c1)N1CCCCC1	0.6%[9.24 µM]	16.4µM*	16.4µM*	?	?	0.0
CCOC(=O)c1ccc(-n2c(C)nc3ccc(Br)cc3c2=O)cc1	4.1%	?	?	0.0%	13.8%	12.1
COc1ccccc1NC(=O)C(C)OC(=O)Cc1ccsc1 (configuration not stated)	16.1%	5.0%	-4.2%	-21.9%	14.9%	15.4
Cc1ccc(/C=C/C(=O)Nc2ccccc2C(N)=O)o1	nt	10.3µM*	?	-24.6%	nt	nt
Cc1ccc(C[n+]2cccc(-c3ccccc3)c2)c(C)c1	?	0.731µM*	1.16µM*	-5.7%	-25.8%	-58.1*
COc1ccc(CNc2ccnc(-c3ccc(N(C)C)cc3)n2)c(OC)c1	nt	?	25.9µM*	?	nt	nt
CCCCN1C(=N)N([C@@H](C)CN2CCC[C@H]2CN2C(N)=NC[C@H]2CC(C)C)C[C@H]1[C@H](C)CC	0.6%	16.4µM*	23.1µM*	14.9%	7.2%	0.0
COc1ccc2ccccc2c1C1NC(=O)c2ccccc2N1 (configuration not stated)	?	3.66µM*	2.59µM*	1.4%	5.17µM*	12.1
CCc1cccc(C)c1NC(=O)c1cc(S(=O)(=O)NCc2ccccc2Cl)ccc1F	nt	25.9µM*	20.6µM*	-7.7%	nt	nt
COc1ccc(CNc2nc(C)c([N+](=O)[O-])c(C)c2C#N)cc1	-12.5%	?	18.4µM*	-3.7%	-1.1%	-11.9
Cc1cccc([N+](=O)[O-])c1NC(=O)CN(Cc1ccccc1)Cc1ccccc1	-10.3%	20.6µM*	25.9µM*	-9.1%	-12.4%	?
Cc1ccc(Cl)cc1NC(=O)COC(=O)CC1CC2CCC1C2 (configuration not stated)	9.8%	0.4%	-21.0%	0.0%	9.4%	10.1
COc1cc(NC(=O)c2ccco2)c(OC)cc1NC(=O)CSc1ncc(-c2ccc(F)cc2)[nH]1	-4.3%	25.9µM*	?	8.0%	9.8%	-14.6
CCC1CCc2c(sc(NC(=O)CCC(=O)O)c2C(=O)Nc2ccccc2C)C1 (configuration not stated)	nt	nt	nt	3.6%	nt	nt
COc1ccc(-c2nc3cc(Cl)ccc3o2)cc1	nt	nt	nt	-29.8%	nt	nt
COCCNC(=O)CSCc1cc(C)cc(C)c1	4.0%	3.8%	12.0%	7.5%	3.9%	-0.6
COc1ccc(NC(=O)N2CC[C@@]3(CCCN(C(C)=O)C3)C2)cc1	nt	2.7%	?	1.4%[57.4 µM]	nt	nt
COc1cccc2c1C(=O)C=C(C)C2=O	?	4.61µM*	2.91µM*	?	18.4µM*	-99.8*
COc1cc2c(cc1NC(=O)c1cc(-c3ccncc3)nc3ccc(C)cc13)oc1ccccc12	3.5%	?	23.1µM*	-12.5%	8.6%	4.5
O=C(NCC(c1cccs1)S(=O)(=O)c1cccs1)c1cccc(F)c1 (configuration not stated)	nt	18.4µM*	16.4µM*	0.0%	nt	nt
O=S(=O)(c1ccccc1)N1CCC(O)(CSc2ccc(Cl)cc2)CC1	-14.8%	25.9µM*	?	0.5%	?	?
CCOC(=O)c1ccc(NC(=O)Nc2cccc(OCc3cc(=O)n4ccc(C)cc4n3)c2)cc1	nt	?	-27.4%	-21.0%	nt	nt
COc1ccc(C(C(=O)NC2CCCCC2)n2c(=O)c(-c3cc4ccccc4[nH]3)nc3ccccc32)cc1 (configuration not stated)	-16.3%	14.6µM*	?	?	-21.2%	26.9
CC(C)Cn1c(=O)c2sccc2n2c(CCCC(=O)NCCc3ccccc3)nnc12	nt	?	?	-10.4%	nt	nt
CCc1cc2cc(C(=O)N3CCN(Cc4ccccc4)CC3)sc2s1	1.6%	?	?	495.8%	3.3%	-84.7*
SMILES	HT1080 IDH1KD tx	TDP1 cell noCPT	TDP1 cell CPT	ALOX12 inh	HT1080-NT tox	IL1B secr inh
CSc1nc(O)c(/C=C2\C=Nc3ccccc32)[nH]1	12.4%	?	?	?	1.9%	-12.6
CN(C)Cc1nc2c(c(=O)[nH]1)C1(CCCCC1)Cc1ccccc1-2	-0.2%	23.1µM*	18.4µM*	21.4%	-13.6%	-8.1
N/C(CCS(=O)(=O)c1ccc(Cl)cc1)=N\OC(=O)c1ccc(Cl)cc1	-7.0%	20.6µM*	?	40.3%	-14.0%	?
CC1(C)c2ccccc2C(=O)c2ccccc21	2.1%	?	-29.7%	0.1%	8.2%	-19.4
CCC(=O)N1CCc2cc(CNS(=O)(=O)c3ccc(Cl)s3)ccc21	nt	16.4µM*	?	-26.5%	nt	nt
CC(C)n1cc(C(=O)c2cc(Br)ccc2O)cc(C#N)c1=O	-1.2%	18.4µM*	?	-20.5%	-0.3%	-18.0
O=C(c1cnccn1)N1CC(F)(F)C[C@H]1c1nc(C2CC2)no1	nt	nt	nt	0.1%	nt	nt
CC(C)NC(=O)N1CCN(S(=O)(=O)c2ccccc2)[C@@H](C(=O)N[C@H](Cc2c[nH]c3ccccc23)C(N)=O)C1	nt	nt	nt	1.8%	nt	nt
CC(C)NC(=O)C1CCc2nnc(CNC(=O)Nc3cccnc3)n21 (configuration not stated)	nt	nt	nt	-0.6%[6.33 µM]	nt	nt
COc1cc(/C=C(/C#N)c2ccccn2)c2c(c1)CC(C)O2 (configuration not stated)	nt	nt	nt	-4.2%	nt	nt
CNc1ncnc2ccc(-c3ccccc3C)cc12	nt	23.1µM*	13µM*	?	nt	nt
CCc1nnc([C@@H]2CC(F)(F)CN2C(=O)c2nccn2C)o1	nt	nt	nt	32.6%	nt	nt
Cc1nc2c(-c3ccc(F)cc3)c(C)nn2c(C)c1CCC(=O)NCCN1CCOCC1	-3.1%	-11.7%	-7.0%	1.1%[57.4 µM]	0.0%	23.1
COc1ccc(-c2cc(OC(=O)c3cccc(Br)c3)c3c(C)oc(C)c3c(=O)c2)cc1	nt	nt	nt	4.47µM*	nt	nt
COC(=O)C1=C(O)/C(=C\c2cc(C)n(-c3ccccc3C)c2C)N=C1C	0.0%	?	29.1µM*	?	-19.2%	-26.0
CSCCC(NC(=O)c1ccccc1Br)C(=O)NNC(=O)c1ccco1 (configuration not stated)	1.3%	-2.7%	?	42.1%	3.0%	15.0
COc1ccc(-c2ccnc(-c3ccc(O)cc3)n2)cc1	1.46µM*	1.84µM*	1.64µM*	-17.7%	4.11µM*	0.0
